gsp antagonist: antagonizes gsp, the McCune-Albright syndrome mutation; AID 624288; Potency, µM (series often up to 76.9 µM), for inactives: at the highest dose activity change, negative = inhibition, hits mostly inhibitors; hit rate 0.4% among 340,000; gsp-mutant cells, cAMP HTRF, 30 min; calls by dose curve; cell line not stated here;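 further: intracellular cAMP measured with PDE inhibitor Ro 20-1724 present during compound exposure; potency means the concentration at half of the fitted maximal effect; on the % scale 0 is the no-effect control and ±100 the full control effect; nearly all actives have a fitted effect of over 65% in size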
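G418-selected cells were plated in DMEM/10% FBS for 16-24 h at 37C, then treated with compounds plus the PDE inhibitor […] (300 uM solution added) for 30 min at 37C. Intracellular cAMP was measured by HTRF after 30 min lysis at room temperature.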
Akt phos inh: Akt phosphorylation inhibition; hit rate 0.32% among 360,000; activity change, % for hits at 50 µM; Neuro2A IGF-stimulated pAkt S473 HTRF, 20 min; active compounds read low; in the data active means activity change below about -80%; inconclusive means mostly about -51% to -80%; further: on the % scale 0 is the no-effect control and ±100 the full control effect
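Single-point screen (50 µM final compound) in Neuro2A cells stimulated 20 min with 6 nM IGF at 37 deg C. After lysis, Ser473-phosphorylated Akt read by HTRF (ex 330 nm, em 615/665 nm) as the 665/615 ratio.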
RXFP1 agonist: agonists of human relaxin receptor RXFP1. AID 2676. hit rate 0.3% among 370,000. Q9HBX9. Potency, µM (top dose mostly 57.5 µM), inactives show at the highest dose activation, most hits filed as activators. HEK293T-RXFP1 cAMP TR-FRET, 30 min; response scale: percent of porcine relaxin response, buffer zero; active means well fitted activation curve with a large enough effect; inconclusive means small, poorly fitted or top-dose-only effect; further: potency means the concentration at half of the fitted maximal effect; on the % scale 0 is the no-effect control and ±100 the full control effect; nearly all actives have a fitted effect of over 60% in size
Target sequence (Q9HBX9 whole entry, looked up): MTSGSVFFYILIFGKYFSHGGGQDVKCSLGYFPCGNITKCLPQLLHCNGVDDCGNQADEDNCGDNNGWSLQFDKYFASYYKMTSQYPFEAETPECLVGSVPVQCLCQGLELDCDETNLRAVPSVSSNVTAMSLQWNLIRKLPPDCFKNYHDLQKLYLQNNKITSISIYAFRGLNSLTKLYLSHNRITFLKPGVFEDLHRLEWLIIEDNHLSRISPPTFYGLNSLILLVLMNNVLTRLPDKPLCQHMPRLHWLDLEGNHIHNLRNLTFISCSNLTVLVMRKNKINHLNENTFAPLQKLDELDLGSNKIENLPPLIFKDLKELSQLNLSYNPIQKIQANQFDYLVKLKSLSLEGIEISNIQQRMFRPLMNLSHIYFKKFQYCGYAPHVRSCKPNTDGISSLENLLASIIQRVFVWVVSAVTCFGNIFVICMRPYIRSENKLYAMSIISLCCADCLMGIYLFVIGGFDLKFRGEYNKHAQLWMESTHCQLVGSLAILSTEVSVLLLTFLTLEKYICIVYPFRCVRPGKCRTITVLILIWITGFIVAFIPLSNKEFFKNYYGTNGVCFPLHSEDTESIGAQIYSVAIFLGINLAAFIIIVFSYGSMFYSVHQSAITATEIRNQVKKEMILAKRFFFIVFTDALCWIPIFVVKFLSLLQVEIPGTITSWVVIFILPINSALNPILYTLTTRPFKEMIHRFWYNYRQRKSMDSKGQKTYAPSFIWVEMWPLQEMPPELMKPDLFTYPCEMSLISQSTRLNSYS
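HEK293 cells stably expressing RXFP1, treated 30 min at 37C with compounds plus PDE4 inhibitor Ro 20174; cAMP measured by HTRF TR-FRET. Normalized to buffer and 29 nM porcine relaxin; EC50 by Hill fit.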
RXFP1 antag: antagonists of human relaxin receptor RXFP1. HEK293-RXFP1, relaxin-stimulated cAMP HTRF, 30 min; active compounds read low. AID 1259400. Q9HBX9. activity change, negative = inhibition, % at 57.5 µM. hit rate 0.59% among 350,000;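 active means activity change of -60% or lower, but not beyond a set lower limit; inconclusive means change between -60% and -40%, or beyond the set limit; inactive means change above -40%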; further: on the % scale 0 is the no-effect control and ±100 the full control effect
gsp agonist: agonists of gsp mutant (McCune-Albright syndrome). Potency, µM (highest dose often 76.9 µM), for inactives: at the top dose activation (cAMP increase), hits mostly activators. AID 624287. gsp mutant cells, cAMP HTRF, 30 min. hit rate 0.13% among 340,000; active means well fitted activation curve with a large enough effect; inconclusive means small, poorly fitted or top-dose-only effect, or another doubt; inactive means no such curve, though single readings can be large or run the other way; cell line not stated here;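 further: phosphodiesterase inhibitor Ro 20-1724 added with compounds to block cAMP breakdown; potency means the concentration at half of the fitted maximal effect; nearly all actives have a fitted effect of over 60% in size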
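Cells in DMEM/10% FBS with G418 were pretreated with compounds in DMSO plus […] (300 uM stock) for 30 min at 37C. cAMP was measured by HTRF (cAMP-d2 plus anti-cAMP antibody-K) after 30 min at room temperature.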
ClpP mod: qHTS Assay for Activators of ClpP. purified B. subtilis ClpP, FRET peptide cleavage, 20 min. Potency, µM (series often up to 57.5 µM), without a hit: at the highest dose activity change, negative = active. hit rate 1.9% among 340,000. AID 651965, 2013; active means well fitted falling curve with a large enough effect; inconclusive means small, poorly fitted or top-dose-only effect; inactive means no such curve, though single readings can be large or run the other way; further: potency means the concentration at half of the fitted maximal effect; the source files actives as falling curves though it sought activators and does not explain the sign; nearly all actives have a fitted effect of over 65% in size
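ClpP 10 microg/mL final, pH 8 Tris/KCl buffer with BSA, glycerol, Tween-20; compound pinned in; FRET-FV substrate; RT 20 min; Ex320/Em430; ΔFRET vs ADEP 5.8 microM, DMSO, no enzyme.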
Active calls of the source: *; i = inactive; ? = inconclusive; . = no result given; [ ] = another dose, or the depositor's remark. The list is not random: actives were taken first. Their share in the collection is about 2.7%.

SMILES | gsp antagonist | Akt phos inh | RXFP1 agonist | RXFP1 antag | gsp agonist | ClpP mod
CN1C(=O)C2CCCCN2c2ccc(C(=O)NCc3ccccc3Br)cc21 (stereo not given) | . | . | 0.9% | -7.3 | . | -9.4%
CCOC(=O)C(CCc1ccccn1)c1ccccc1 (stereo not given) | -0.3% | i | . | 1.5 | -8.6%[15.4 µM] | 7.94µM*
Cc1ccc(-c2cc(NC(=O)C(C)Oc3ccc(C)c(C)c3)on2)cc1 (stereo not given) | . | . | 0.0% | -38.4 | . | -7.4%
CCN1CCN(c2ccc(S(=O)(=O)N3CCOCC3)cc2NC(=O)c2ccc(OCC(C)C)cc2)CC1 | -10.1% | i | . | 4.3 | -27.9% | 1.8%
Cc1cc(=O)n(CC(=O)N2CCCCC2)c2c1c(C)nn2C | . | . | 1.7% | . | . | 3.7%
CCOC(=O)CS(=O)(=O)c1nc(-c2ccc(F)cc2)cc(C(F)(F)F)n1 | 1.9%[15.4 µM] | i | 0.1% | -80.2* | 0.4% | 22.4µM*
CC(C)(C)c1ccc(C(=O)N(Cc2ccc(F)cc2)Cc2ccco2)cc1 | . | . | 0.9% | -78.5* | . | 1.9%
O=C(N/N=C/c1ccc(OC(=O)c2ccccc2Cl)cc1)c1cc(O)cc(O)c1 | -10.8% | i | 1.6% | -85.0* | -5.2%[15.4 µM] | -2.5%
CCOC(=O)c1cc(OC(=O)c2cccc(Cl)c2)n(-c2ccccc2)n1 | . | . | 1.5% | -35.0 | . | -4.3%
N#Cc1cccc(S(=O)(=O)N2CCN(S(=O)(=O)c3ccc4c(c3)OCCO4)CC2)c1 | . | . | . | . | . | -3.7%
CCOc1ccc(-n2cnnn2)cc1S(=O)(=O)NCc1ccccc1 | -0.1% | . | 0.1% | 9.2 | -24.0% | 0.4%
Cn1c(O)c(N=NC(=O)CNC(=O)c2ccccc2)c2ccccc21 | -1.3% | i | 2.8% | 8.6 | 6.6%[15.4 µM] | .
COc1cc2cc(C(c3nnnn3C3CCCC3)N3CCCCC3)c(=O)[nH]c2cc1OC (stereo not given) | -19.4% | i | 3.6% | 1.3 | -42.5% | 22.4µM*
Cc1nc2ccccn2c1C(=O)NNC(=S)Nc1ccccc1 | -6.8% | i | 5.8% | -89.4* | -2.9% | .
Cc1ccc(Cl)cc1NCc1nnc2n1CCCCC2 | . | . | -0.1% | . | . | -0.3%
O=S(=O)(Nc1cccc(-c2ccc(N3CCCCCC3)nn2)c1)c1ccccc1Cl | 28.2µM* | i | -0.4% | -20.9 | ? | -3.1%
CN(c1ccc(C(=O)Nc2cccnc2)cc1)S(C)(=O)=O | 7.4% | i | 0.1% | -3.3 | -28.1% | 28.2µM*
O=[N+]([O-])c1ccc2cc[nH]c2c1 | -4.5% | i | . | -14.9 | -9.3%[15.4 µM] | 17.8µM*
CCN(CC(=O)Nc1ccccc1C(F)(F)F)C(=O)c1oc2c(Cl)cccc2c1C | -3.6% | i | 2.0% | -1.4 | -22.5% | 35.5µM*
COc1ccc(-c2cc(OC)c3ccccc3n2)cc1 | ? | i | 0.8% | ? | -24.6% | 20µM*
Cc1cccc(C(=O)NC(=S)NNC(=O)c2ccc(Cl)cc2)c1 | -3.9% | i | -0.3% | -96.5* | 3.3% | -3.6%
Cc1ccnc2c(N)cccc12 | . | . | . | . | . | 0.0%
CC=Cc1cc2c(c(=O)o1)C(=O)C(O)C(C)O2 (stereo not given) | 3.1% | i | . | -1.7 | -8.9% | 12.6µM*
COc1ccc2cc1Oc1cc3c(cc1OC)CC[N+](C)(C)[C@H]3Cc1ccc(cc1)Oc1c(OC)c(OC)cc3c1[C@@H](C2)[N+](C)(C)CC3 | . | . | . | 9.8 | . | .
COc1ccc([C@]23Cc4cc(C#N)ccc4C(O2)c2c(cc(C)n(-c4ccccc4)c2=O)O3)cc1 | . | . | 1.1%[11.5 µM] | . | . | .
SMILES | gsp antagonist | Akt phos inh | RXFP1 agonist | RXFP1 antag | gsp agonist | ClpP mod
COCCNC(=S)Nc1ccc2[nH]c(=O)[nH]c2c1 | -5.9% | i | -2.1% | 2.1 | -2.1% | -4.1%
O=C(NCCCN1CCOCC1)c1cc(S(=O)(=O)N2CCN(c3ccccc3)CC2)ccc1Cl | 5.6% | i | 0.9% | 18.5 | -7.3%[15.4 µM] | .
c1ccc(-c2cc(-c3ccncc3)nc3ccc4ccccc4c23)cc1 | -9.7% | i | 2.7% | -13.1 | 5.1%[15.4 µM] | 22.4µM*
Cc1ccn2c(Nc3ccc4c(c3)OCO4)c(-c3ccc(N(C)C)cc3)nc2c1 | . | . | 18.7% | 11.2 | . | 4.3%
Cn1nnnc1-c1cc(Br)ccc1NC(=O)c1ccccc1 | 44.9% | -103.7%* | ? | 1.8 | ? | 1.3%
CCCCn1c(N)c(N(CCOC)C(=O)c2cc(-c3ccc(OC)cc3)nc3ccccc23)c(=O)[nH]c1=O | 3.0% | i | -0.2% | -21.4 | -13.2% | 11.2µM*
COc1cccc2c1cc1c(=O)n(CC(=O)N3CCN(c4ccc(F)cc4)CC3)nc(C)n12 | . | . | -0.7% | 5.8 | . | 20µM*
O=C(NCc1ccccc1)C(=O)Nc1c2c(nn1-c1ccc(F)cc1)CSC2 | . | . | -0.2% | -78.7* | . | -0.2%
CCN1CCN(c2cc(C)c3cc(NC(=O)Cc4ccccc4OC)ccc3n2)CC1 | 17.9% | i | 1.6% | 13.2 | -6.6% | 28.2µM*
O=C(O)CCC(=O)Nc1ccc(-c2nnc(-c3ccco3)o2)cc1 | -16.1% | i | 3.7% | . | -30.6% | 4.9%
Cc1ccc(C(=O)NC2CCCCCC2)o1 | 0.7% | -139.5%* | 0.0% | -2.1 | ? | -2.2%
CC(/C=N\NC(=O)c1ccc2c(c1)OCO2)c1ccccc1 (stereo not given) | 1.3% | i | 1.7% | -7.7 | -19.5% | -2.0%
O=C(NCC(O)CO)c1ccc2[nH]c3ccccc3c2c1 (stereo not given) | 0.2% | i | 1.3% | -3.1 | -19.8% | 28.2µM*
CCCOC(=O)c1c(NC(=O)C2c3ccccc3Oc3ccccc32)sc2c1CCCC2 | . | . | -1.5% | -5.9 | . | 12.6µM*
COc1cccc2c1Oc1ncccc1N(C(=O)CCC(=O)NCc1ccc(N(C)C)cc1)C2 | . | . | -1.0% | -2.5 | . | -2.4%
O=C(NCCCCCCNC(=O)c1ccccc1O)c1ccccc1O | 44.7µM* | i | 7.2% | -22.8 | -3.0%[15.4 µM] | 0.2%
NS(=O)(=O)c1ccc(CCNC(=O)c2cc([N+](=O)[O-])ccc2N2CCOCC2)cc1 | 1.3% | i | -0.7% | -1.2 | 26.4% | -3.1%
O=C1C2C3C=CC(CC3)C2C(=O)N1c1ccc(Br)cc1 (stereo not given) | . | i | . | -1.6 | -33.6% | -2.0%
COc1cc(C(=O)Nc2ccc3c(c2)C(=O)N(CCC(=O)O)C3=O)cc(OC)c1OC | -0.9% | i | 3.3% | 2.2 | ? | 0.8%
CCCC(=O)C1=C(c2ccc(C)cc2)N(C(=O)CCC)n2cnnc2S1 | . | . | 2.8% | ? | . | -3.0%
CCCCC(CC)CNC(=O)CC(C)OC(=O)CCC(=O)O (stereo not given) | . | . | . | 6.4 | . | .
CCOc1ccccc1C(=O)Nc1ccc(NC(=O)c2ccccc2)cc1 | 8.6% | i | 1.7% | 0.0 | -3.6% | 1.3%

Bioassay records deposited in PubChem by National Center for Advancing Translational Sciences (NCATS).
